# PubChem BioAssay (NCATS)
# Values joined by “and” are separate entries in the source; they are usually repeats but may differ in a detail not shown here. Identical values can stand only once. Results filed as inconclusive are left out. A call without a number means that no potency is given here. A number with no mark means an inactive call. Active and inactive are the calls of the source. Calls follow the shape of the dose curve; as a rule, active = well fitted curve in the direction sought with a large enough effect; inconclusive = small, poorly fitted or top-dose-only effect, or another doubt; inactive = no such curve, though single readings can be large; an effect the other way counts as inactive or inconclusive.
# Legend:
# HaCat [1] = experiment: Cytotoxic Profiling of Annotated Libraries Using Quantitative High-Throughput Screening (AID 1296008); settings: Five cell lines viability, CellTiter-Glo ATP luminescence, 48-72 h; max response: stronger effect = lower value; also: nearly all actives have a fitted effect of over 60% in size
# Procedure, shortened: (§1)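 Cytotoxicity was measured as CellTiter-Glo ATP luminescence, read after 10 min at room temperature. Compound treatment of the cells lasted 48 or 72 hr at 37 degrees Celsius in a qHTS format.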
# KB-3-1 = experiment: as above; settings: Five cell lines viability, CellTiter-Glo ATP luminescence, 48-72 h; max response: stronger effect = lower value
# Procedure, shortened: as §1
# NIH3T3 [2] = experiment: as above; settings: Five cell lines viability, CellTiter-Glo ATP luminescence, 48-72 h; max response: stronger effect = lower value
# Procedure, shortened: as §1
# HEK293T [3] = experiment: qHTS assay to identify novel small-molecules to repurpose for Merkel cell carcinoma treatment (AID 1296009); settings: MCC and control cell lines, CellTiter-Glo viability, 72 h; at 44.8 µM (top of the series) unless noted; also: nearly all actives have a fitted effect of over 60% in size; also: potency is read from the fitted curve at half-maximal effect
# Procedure, shortened: (§2)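 72 hr, 37 degree celsius; NPC 8-pt / MIPE 11-pt dose response; compound pinned in DMSO; CellTiter-Glo, 10 min RT, luminescence; normalized to no-cell and DMSO controls.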
# MCC-13 = experiment: as above; settings: MCC and control cell lines, CellTiter-Glo viability, 72 h; series mostly up to 46 µM
# Procedure, shortened: as §2
# MCC-26 = experiment: as above; settings: MCC and control cell lines, CellTiter-Glo viability, 72 h; series mostly up to 46 µM
# Procedure, shortened: as §2
# MKL-1 = experiment: as above; settings: MCC and control cell lines, CellTiter-Glo viability, 72 h; series mostly up to 46 µM
# Procedure, shortened: as §2
# MKL-2 = experiment: as above; settings: MCC and control cell lines, CellTiter-Glo viability, 72 h; series mostly up to 46 µM
# Procedure, shortened: as §2
# UISO = experiment: as above; settings: MCC and control cell lines, CellTiter-Glo viability, 72 h; series mostly up to 46 µM
# Procedure, shortened: as §2
# WaGa = experiment: as above; settings: MCC and control cell lines, CellTiter-Glo viability, 72 h; series mostly up to 46 µM
# Procedure, shortened: as §2
# C33A = experiment: Primary qHTS to identify gynecologic anti-cancer compounds using libraries of approved drugs and bioactive compounds (AID 1345084); settings: Gynecologic cancer cell panel viability, ATPlite luminescence, 48 h; series mostly up to 57.5 µM; also: nearly all actives have a fitted effect of over 55% in size
# Procedure, shortened: (§3)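 Luminescence from the ATPlite ATP-monitoring reagent indicates viable cell number; lower signal means cytotoxicity. Cells received compound 16 h after seeding and were exposed for 48 h across five concentrations.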
# CASKI = experiment: as above; settings: Gynecologic cancer cell panel viability, ATPlite luminescence, 48 h; series mostly up to 57.5 µM
# Procedure, shortened: as §3
# Es-2 = experiment: as above; settings: Gynecologic cancer cell panel viability, ATPlite luminescence, 48 h; series mostly up to 57.5 µM
# Procedure, shortened: as §3
# HeLa = experiment: as above; settings: Gynecologic cancer cell panel viability, ATPlite luminescence, 48 h; series mostly up to 57.5 µM
# Procedure, shortened: as §3
# Hek293T [4] = experiment: as above; settings: Gynecologic cancer cell panel viability, ATPlite luminescence, 48 h, control line for the selectivity index; series mostly up to 57.5 µM
# Procedure, shortened: as §3
# JEG-3 = experiment: as above; settings: Gynecologic cancer cell panel viability, ATPlite luminescence, 48 h; series mostly up to 57.5 µM
# Procedure, shortened: as §3
# OV90 = experiment: as above; settings: Gynecologic cancer cell panel viability, ATPlite luminescence, 48 h; series mostly up to 57.5 µM
# Procedure, shortened: as §3
# HACAT [5] = experiment: qHTS assay to identify novel small-molecules to repurpose for Merkel cell carcinoma treatment (AID 1296009); settings: MCC and control cell lines, CellTiter-Glo viability, 72 h; at 44.8 µM (top of the series) unless noted; also: nearly all actives have a fitted effect of over 60% in size; also: potency is read from the fitted curve at half-maximal effect
# Procedure, shortened: as §2
# CAOV3 = experiment: Primary qHTS to identify gynecologic anti-cancer compounds using libraries of approved drugs and bioactive compounds (AID 1345084); settings: Gynecologic cancer cell panel viability, ATPlite luminescence, 48 h; series mostly up to 57.5 µM; also: nearly all actives have a fitted effect of over 55% in size
# Procedure, shortened: as §3
# NIH3T3 [6] = experiment: qHTS assay to identify novel small-molecules to repurpose for Merkel cell carcinoma treatment (AID 1296009); settings: MCC and control cell lines, CellTiter-Glo viability, 72 h; at 44.8 µM (top of the series) unless noted; also: nearly all actives have a fitted effect of over 60% in size; also: potency is read from the fitted curve at half-maximal effect
# Procedure, shortened: as §2
compound,measurement,setting,value
CC1(C)O[C@@H]2C[C@H]3[C@@H]4C[C@H](F)C5=CC(=O)CC[C@]5(C)[C@H]4[C@@H](O)C[C@]3(C)[C@]2(C(=O)CO)O1,max response,HaCat [1],-7.7%
same,max response,KB-3-1,28%
same,max response,NIH3T3 [2],0.0351%
same,outcome,HEK293T [3],inactive
same,Potency,MCC-13,inactive
same,Potency,MCC-26,inactive
same,Potency,MKL-1,inactive
same,Potency,MKL-2,inactive
same,Potency,UISO,inactive
same,Potency,WaGa,inactive
same,Potency,C33A,inactive
same,Potency,CASKI,inactive
same,Potency,Es-2,inactive
same,Potency,HeLa,inactive
same,Potency,Hek293T [4],inactive
same,Potency,JEG-3,inactive
same,Potency,OV90,inactive
CN1CCC[C@@H]1c1cccnc1,outcome,HaCat [1],inactive
same,max response,KB-3-1,-0.673%
same,max response,NIH3T3 [2],0.585%
same,outcome,HACAT [5],inactive
same,Potency,MCC-13,inactive
same,Potency,MKL-1,inactive
same,Potency,MKL-2,inactive
same,Potency,UISO,inactive
same,Potency,WaGa,inactive
same,Potency,C33A,inactive
same,Potency,CAOV3,inactive
same,Potency,CASKI,inactive
same,Potency,Es-2,inactive
same,Potency,HeLa,inactive
same,Potency,Hek293T [4],inactive
same,Potency,JEG-3,inactive
same,Potency,OV90,inactive
CC(=O)Nc1c(I)cc(I)c(C(=O)O)c1I,max response,HaCat [1],4.29%
same,max response,KB-3-1,-17.1%
same,outcome,NIH3T3 [2],inactive
same,Potency,MCC-13,inactive
same,Potency,MCC-26,inactive
same,Potency,MKL-1,inactive
same,Potency,MKL-2,inactive
same,outcome,NIH3T3 [6],inactive
same,Potency,UISO,inactive
same,Potency,WaGa,inactive
same,Potency,C33A,inactive
same,Potency,CAOV3,inactive
same,Potency,CASKI,inactive
same,Potency,Es-2,inactive
same,Potency,HeLa,inactive
same,Potency,Hek293T [4],inactive
same,Potency,JEG-3,inactive
same,Potency,OV90,inactive
COc1cc2c(cc1OC)[C@@H]1CC(=O)[C@@H](CC(C)C)CN1CC2,max response,HaCat [1],-0.956%
same,max response,KB-3-1,20.8%
same,outcome,NIH3T3 [2],inactive
same,Potency,MCC-13,inactive
same,Potency,MCC-26,inactive
same,Potency,MKL-1,inactive
same,Potency,MKL-2,inactive
same,outcome,NIH3T3 [6],inactive
same,Potency,UISO,inactive
same,Potency,WaGa,inactive
same,Potency,C33A,inactive
same,Potency,CAOV3,inactive
same,Potency,CASKI,inactive
same,Potency,Es-2,inactive
same,Potency,HeLa,inactive
same,Potency,Hek293T [4],inactive
same,Potency,JEG-3,inactive
same,Potency,OV90,inactive
CC(C)(C(=O)c1cccnc1)c1cccnc1,max response,HaCat [1],3.03%
same,max response,KB-3-1,11%
same,outcome,NIH3T3 [2],inactive
same,outcome,HEK293T [3],inactive
same,Potency,MCC-13,inactive
same,Potency,MCC-26,inactive
same,Potency,MKL-1,inactive
same,Potency,MKL-2,inactive
same,outcome,NIH3T3 [6],inactive
same,Potency,UISO,inactive
same,Potency,WaGa,inactive
same,Potency,C33A,inactive
same,Potency,CAOV3,inactive
same,Potency,CASKI,inactive
same,Potency,Es-2,inactive
same,Potency,HeLa,inactive
same,Potency,Hek293T [4],inactive
same,Potency,OV90,inactive
CN(C)CC/C=C1\c2ccccc2Sc2ccc(Cl)cc21,outcome,HaCat [1],inactive
same,max response,KB-3-1,-2.56%
same,max response,NIH3T3 [2],-4.42%
same,outcome,HACAT [5],inactive
same,Potency,MCC-13,inactive
same,Potency,MCC-26,inactive
same,Potency,MKL-2,11.9 µM (active)
same,Potency,C33A,inactive
same,Potency,CAOV3,inactive
same,Potency,CASKI,inactive
same,Potency,Es-2,inactive
same,Potency,HeLa,inactive
same,Potency,Hek293T [4],inactive
same,Potency,JEG-3,inactive
CCCCCC=CCC=CCCCCCCCC(=O)OCC,outcome,HaCat [1],inactive
same,max response,KB-3-1,-4.13%
same,outcome,NIH3T3 [2],inactive
same,outcome,HACAT [5],inactive
same,Potency,MCC-13,inactive
same,Potency,MCC-26,inactive
same,Potency,MKL-2,15 µM (active)
same,outcome,NIH3T3 [6],inactive
same,Potency,UISO,inactive
same,Potency,C33A,inactive
same,Potency,CAOV3,inactive
same,Potency,CASKI,inactive
same,Potency,Es-2,inactive
same,Potency,HeLa,inactive
same,Potency,Hek293T [4],inactive
same,Potency,JEG-3,inactive
same,Potency,OV90,inactive
O=C1OCCN1/N=C/c1ccc([N+](=O)[O-])o1,outcome,HaCat [1],inactive
same,max response,KB-3-1,-3.42%
same,outcome,NIH3T3 [2],inactive
same,outcome,HACAT [5],inactive
same,Potency,MCC-13,inactive
same,Potency,MCC-26,inactive
same,outcome,NIH3T3 [6],inactive
same,Potency,C33A,inactive
same,Potency,CASKI,inactive
same,Potency,Es-2,inactive
same,Potency,HeLa,inactive
same,Potency,Hek293T [4],inactive
same,Potency,JEG-3,inactive
same,Potency,OV90,inactive
C[C@H](O)C(=O)Nc1c(I)c(C(=O)NC(CO)CO)c(I)c(C(=O)NC(CO)CO)c1I,outcome,HaCat [1],inactive
same,max response,KB-3-1,3.55%
same,max response,NIH3T3 [2],-5.03%
same,outcome,HACAT [5],inactive
same,Potency,MCC-13,inactive
same,Potency,MKL-1,inactive
same,Potency,MKL-2,inactive
same,Potency,UISO,inactive
same,Potency,WaGa,inactive
same,Potency,C33A,inactive
same,Potency,CAOV3,inactive
same,Potency,CASKI,inactive
same,Potency,Es-2,inactive
same,Potency,HeLa,inactive
same,Potency,JEG-3,inactive
CC1(C)OC[C@@H](COC(=O)CCc2ccc(OC[C@@H](O)CNCCNC(=O)N3CCOCC3)cc2)O1,max response,HaCat [1],3.95%
same,max response,KB-3-1,-12.4% and -13.1%
same,max response,NIH3T3 [2],4.95%
same,outcome,HEK293T [3],inactive
same,Potency,MCC-13,inactive
same,Potency,MKL-1,inactive
same,Potency,MKL-2,inactive
same,Potency,UISO,inactive
same,Potency,WaGa,inactive
same,Potency,C33A,inactive
same,Potency,CAOV3,inactive
same,Potency,CASKI,inactive
same,Potency,Es-2,inactive
same,Potency,HeLa,inactive
same,Potency,Hek293T [4],inactive
same,Potency,JEG-3,inactive
same,Potency,OV90,inactive
C[C@]12CCC(=O)C=C1CC[C@H]1[C@@H]3CC[C@](O)(C(=O)CO)[C@@]3(C)C[C@H](O)[C@@]12F,max response,HaCat [1],-3.35%
same,max response,KB-3-1,18.3% and -1.2%
same,outcome,NIH3T3 [2],inactive
same,Potency,MCC-13,inactive
same,Potency,MCC-26,inactive
same,Potency,MKL-1,inactive
same,Potency,MKL-2,inactive
same,outcome,NIH3T3 [6],inactive
same,Potency,UISO,inactive
same,Potency,WaGa,inactive
same,Potency,C33A,inactive
same,Potency,CAOV3,inactive
same,Potency,CASKI,inactive
same,Potency,Es-2,inactive
same,Potency,HeLa,inactive
same,Potency,Hek293T [4],inactive
same,Potency,JEG-3,inactive
same,Potency,OV90,inactive
O=c1ccc2ccccc2o1,max response,HaCat [1],-0.31%
same,max response,KB-3-1,-9.75%
same,outcome,NIH3T3 [2],inactive
same,outcome,HEK293T [3],inactive
same,Potency,MCC-13,inactive
same,Potency,MCC-26,inactive
same,Potency,MKL-1,inactive
same,Potency,MKL-2,inactive
same,outcome,NIH3T3 [6],inactive
same,Potency,UISO,inactive
same,Potency,WaGa,inactive
same,Potency,C33A,inactive
same,Potency,CAOV3,inactive
same,Potency,CASKI,inactive
same,Potency,Es-2,inactive
same,Potency,HeLa,inactive
same,Potency,Hek293T [4],inactive
same,Potency,JEG-3,inactive
same,Potency,OV90,inactive
